About 79,000 compounds went through this panel and 15% of them were active in at least one assay; those are over-represented in the sample as a whole. Unmarked numbers belong to inactive results. Calls of active or inactive are those of the source. No stated cut-off is given here; in the data, active means growth inhibition above about 70%; inactive means the rest.
Experiment: NCI Yeast Anticancer Drug Screen. Data for the sgs1 mgt1 strain (AID 161);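 further: 0% = growth of cultures given vehicle only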
Conditions: S. cerevisiae sgs1 mgt1 strain, at 50.0 µM, stronger effect = higher value
In short: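 Read-out: growth inhibition vs vehicle controls. Cells: mutant yeast strain deficient in DNA damage repair.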

SMILES	growth inhibition
CC1=C(C(=O)CC(=O)C(=O)Nc2ccc(C)cc2C)Sc2ccccc2N1	-33%
CCCCCCCCCCCCCCCC(=O)O	-18.9%
CCC1(N=[N+]=[N-])C(=O)c2ccccc2N(c2ccccc2)C1=O (stereo not drawn)	-18.9%
Cc1[nH]c(=O)nc(CC(O)(c2ccccc2)c2ccccc2)c1-c1ccccc1	-22%
Cc1ccc(-n2c(C)n[nH]c2=O)cc1	-9.8%
O=C1/C(=C/c2ccc(O)cc2)CCC1CNc1ccc(Cl)cc1 (stereo not drawn)	-2.6%
CCOC(=O)C1=C(Nc2ccc(Cl)cc2Cl)OC/C1=N\NS(=O)(=O)c1ccc(C)cc1	1.2%
CCCc1cc(C)cc(N=Cc2ccccc2)c1O	93.8% (active)
CCCCCCCCCCS(=O)(=O)CC(=O)O	14.7%
c1ccc2c(c1)ncc1cccn12	0.65%
CN1CC(O)CN(C)C1=S	1.6%
COc1ccc(NC(=O)CC(=O)N2N=C(N(CCC#N)c3ccc(Cl)cc3)CC2c2ccccc2)cc1 (stereo not drawn)	-1.55%
O=c1[nH]c2nc3ccccc3c(=O)n2/c1=C/c1ccco1	5.5%
CCN1CCCC1CO (stereo not drawn)	-10.1%
NCCN1C(=O)c2ccccc2C1(O)c1ccc(Cl)cc1 (stereo not drawn)	-7%
CC(=O)Nc1nc(C)c(CCCOc2ccc([N+](=O)[O-])cc2)c(Cl)n1	4%
O=c1[nH]c2cc([N+](=O)[O-])ccc2c2ccc(Cl)cc12	4.85%
CSc1nc(N)c(NS(=O)(=O)c2ccc([N+](=O)[O-])cc2)c(=O)[nH]1	5.65%

— PubChem BioAssay (NCI)
